Compound activity from PubChem.
The list is not random: actives were taken first. Their share in the collection is about 3.7%.
ERa SRC1 inh: ER-alpha (human) coactivator binding inhibition | P03372 | TR-FRET ER-alpha LBD / SRC-1 peptide, estradiol-bound | inhibition, % at 25.6 µM | actives 1.7% (n = 86,000) | AID 629; in the data active means inhibition above about 50%;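 further: 0% = receptor plus peptide control and 100% = peptide only without receptor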
Target sequence (P03372 whole entry, looked up, the tested form may be a part): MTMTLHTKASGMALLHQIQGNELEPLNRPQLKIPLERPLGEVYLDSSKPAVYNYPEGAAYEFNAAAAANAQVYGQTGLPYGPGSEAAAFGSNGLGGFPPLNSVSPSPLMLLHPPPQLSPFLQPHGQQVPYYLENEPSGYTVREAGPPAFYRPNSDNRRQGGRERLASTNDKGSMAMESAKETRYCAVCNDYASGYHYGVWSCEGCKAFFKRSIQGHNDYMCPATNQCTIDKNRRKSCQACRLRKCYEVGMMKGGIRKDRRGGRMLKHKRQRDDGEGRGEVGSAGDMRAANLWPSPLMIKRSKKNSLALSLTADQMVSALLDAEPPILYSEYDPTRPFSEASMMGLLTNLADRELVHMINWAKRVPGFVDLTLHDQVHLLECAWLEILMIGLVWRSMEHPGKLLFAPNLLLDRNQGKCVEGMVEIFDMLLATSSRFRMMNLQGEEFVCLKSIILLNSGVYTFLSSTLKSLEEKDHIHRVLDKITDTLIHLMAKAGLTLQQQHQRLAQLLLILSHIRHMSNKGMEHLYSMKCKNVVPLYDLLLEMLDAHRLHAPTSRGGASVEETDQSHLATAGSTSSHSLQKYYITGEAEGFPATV
ERa SRC1 pot: enhances coactivator binding to human estrogen receptor alpha. actives 1.3% (n = 86,000). TR-FRET ERalpha-LBD/SRC-Cy5 coactivator binding, 2 h; 100 = basal binding, no effect. coactivator binding (% of control), % at 25.6 µM. P03372; in the data active means activity above about 200%;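 further: binding measured in presence of low estradiol as agonist stimulus; 0% = peptide alone without receptor and 100% = receptor with peptide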
Smad3 FoxH1 inh: blocks human Smad3 binding to FoxH1 peptide. inhibition, % at 25 µM. TR-FRET Smad3/Dy647-FoxH1 peptide binding, europium anti-His. actives 0.29% (n = 88,000). AID 630. P84022;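 active means compounds that reduce the energy-transfer binding signal between the protein and its labelled peptide by more than half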;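 further: 0% = Smad3 plus labelled peptide maximal FRET and 100% = peptide-only background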
ERb SRC1 inh: ER-beta (human) coactivator binding inhibition; inhibition, % at 25.6 µM; actives 1.3% (n = 86,000); TR-FRET ER-beta LBD / SRC1-Cy5 peptide binding; receptor agonist-loaded with 1 µM estradiol;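 active means compounds whose percent inhibition of the receptor-coactivator binding signal exceeds about 50% in the single-dose screen, limit read from the data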;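 further: 0% = receptor plus peptide wells without compound and 100% = peptide-only wells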
Active calls of the source: *; / = not tested or not shown; [ ] = remark or other dose.

SMILES	ERa SRC1 inh	ERa SRC1 pot	Smad3 FoxH1 inh	ERb SRC1 inh
CC(C)[C@]1(Cl)CC[C@H]2[C@]3(C)CCC[C@@](C)(C(=O)O)[C@H]3C[C@@H](Cl)[C@]2(Cl)[C@H]1Cl	/	/	37	/
COC(=O)c1cccc(COC(=O)c2ccc(CS(=O)(=O)c3ccc(C)cc3)cc2)c1	34	139	4	20
Cn1c(C(=O)NCc2cccs2)cc2c(=O)n(C)c3ccccc3c21	-1	513*[fluorescence artefact?]	30	7
COc1ccc(OC)c(NC(=O)COC(=O)c2ccc(-n3cnnn3)cc2)c1	35	110	-2	9
CNC(=O)Cn1nc(C)c2ccccc2c1=O	16	109	1	20
CCn1cc(C(=O)NC2CCc3ccccc32)c(=O)c2ccc(C)nc21 (stereo unspecified)	-10	425*[fluorescence artefact?]	8	15
O=C(CCC(=O)Nc1nnc(C2CCCCC2)s1)NCC1CCCO1 (stereo unspecified)	63*	203*[fluorescence artefact?]	81*	61*
Cn1c(CCNC(=O)c2ccco2)nc2cc(NC(=O)C3CCCCC3)ccc21	4	123	-4	-6
Cc1cc2c(cc(C(=O)O)n2C)s1	9	124	-6	38
COc1ccc(-c2nn(C)c3sc(C(=O)NCc4ccco4)cc23)cc1OC	80*[fluorescence artefact?]	64	0	59*[fluorescence artefact?]
COc1cccc(NC2SC(=O)N(c3ccccc3)C2=O)c1 (stereo unspecified)	-16	204*	-8	-2
O=C(NCc1cccnc1)C1c2ccccc2C(=O)N1Cc1ccco1 (stereo unspecified)	0	93	12	51*[fluorescence artefact?]
Oc1ccc(CNc2ccccc2F)c2cccnc12	20	91	15	62*[fluorescence artefact?]
Cc1ccc2cc(C)c(NCCO)nc2c1	5	96	-7	3
CCCCn1c(SCC(=O)Nc2cc(NC(=O)c3ccco3)ccc2C)nc2ccccc2c1=O	75*[fluorescence artefact?]	122	-12	58*[fluorescence artefact?]
COC(=O)c1cc2nc(-c3ccccc3)cc(C)n2n1	11	94	-12	22
O=C(NCc1ccccc1)c1ccc2nc(-c3ccco3)c(-c3ccco3)nc2c1	93*[fluorescence artefact?]	36	5	97*[fluorescence artefact?]
CC[C@@H](Nc1ncnc2nc[nH]c12)C(=O)O	/	/	0	/
O=S(=O)(Nc1ccc(N2CCOCC2)cc1)c1cccs1	97*[fluorescence artefact?]	6	13	76*[fluorescence artefact?]
CN[C@@H]1NC(=O)c2ccccc2N1Cc1ccc(F)cc1	/	/	0	/
CC(C)(C)c1ccc(-c2nnc3sc(-c4ccccn4)nn23)cc1	23	262*	8	31
Cc1ccc2cc3cc(C(=O)NCc4ccc5c(c4)OCO5)oc3nc2c1	51*[fluorescence artefact?]	125	9	35
CC(C)(C)NC(=O)CSC(=Nc1ccc(F)cc1)NC#N	5	99	4	-6
CCCCOc1ccc(-c2nnc(-c3ccncc3)o2)cc1	4	114	9	2
Cc1cc(C)c2c(=O)[nH]n(C(C)C)c2n1	-20	295*	14	-17
SMILES	ERa SRC1 inh	ERa SRC1 pot	Smad3 FoxH1 inh	ERb SRC1 inh
CCOc1ccc(NC(=O)CCCc2cc(-c3ccc(OCC)cc3)on2)cc1	25	204*	0	18
Cc1nc2ccc3nc(NC(=O)c4ccc5c(c4)OCCO5)sc3c2s1	62*[fluorescence artefact?]	418*[fluorescence artefact?]	-30	44
CN1C(=O)c2oc3ccccc3c(=O)c2C1c1ccccn1 (stereo unspecified)	0	101	8	5
COc1cccc(C(=O)Nc2nc3c(s2)CN(C)CC3)c1	-2	104	22	-12
Cc1cc(NC(=O)COc2cccc(C)c2C)no1	3	96	12	-5
Cc1noc(C)c1COC(=O)c1cc2c(C)nn(-c3ccc(F)cc3)c2s1	74*[fluorescence artefact?]	150	9	59*[fluorescence artefact?]
O=CNC(=O)c1ccccc1C(=O)O	-4	103	2	-4
O=C(Nc1cccc(Cl)c1Cl)C1CCN(c2ncccn2)CC1	-9	206*	2	-6
C[C@@H]1CC[C@H]2[C@H](C)[C@@H]3[C@@H](C[C@H]4[C@H]5CC=C6C[C@@H](O)CC[C@]6(C)[C@@H]5C[C@@H](O)[C@]34C)N2C1	/	/	-2	/
CC(C)(C)CC(C)(C)c1ccc(O)c(CN2CCN(CCC#N)CC2)c1	-3	87	9	-1
O=c1oc2ccccc2cc1-c1nc(-c2cccs2)cs1	-10	87	-11	-1
O=C1CC[C@](CCc2nc3ccccc3[nH]2)(c2ccccc2)C(=O)N1	/	/	3	/
CN1CCN(C(c2cccnc2)c2ccc3cccnc3c2O)CC1 (stereo unspecified)	78*[fluorescence artefact?]	83	8	60*[fluorescence artefact?]
N#CC(c1nc2ccccc2nc1N1CCCCC1)S(=O)(=O)c1ccc(Cl)cc1 (stereo unspecified)	18	231*[fluorescence artefact?]	2	43
O=C(Nc1ccc(-n2nncc2-c2ccco2)cc1)c1cccc(F)c1	16	99	-14	17
O=C(Nc1ccc2c(c1)nc1n2CCN(C2CCCCC2)C1)c1ccco1	61*	43	6	53*
N#Cc1c2n(c(=S)n(-c3ccccn3)c1=O)CCCCC2	14	79	3	52*[fluorescence artefact?]
Cc1cccc(-c2noc(CCCC(=O)N3CCOCC3)n2)c1	1	99	0	1
